# Test results published in PubChem BioAssay (NCATS).
# Results filed as inconclusive are left out. Entries that show only a call come without a potency. Values without a mark were called inactive. Calls of active or inactive are those of the source. Unless noted, calls follow the shape of the full dose curve.
# Key:
# [1] = qHTS for Inhibitors of the Functional Ribonucleoprotein Complex (vRNP) of Lassa (LASV) Arenavirus: LASV Primary Screen - GLuc reporter signal (AID 1347082; calls by dose curve; tested in HEK293 reporter line; also: nearly all actives have a fitted effect of over 60% in size; as to activity change, negative = inhibition: series mostly up to about 57 µM)
# [2] = qHTS for Inhibitors of the Functional Ribonucleoprotein Complex (vRNP) of Lassa (LASV) Arenavirus: Viability assay - alamar blue signal for LASV Primary Screen (AID 1347083; calls by dose curve; tested in HEK293 reporter line; also: nearly all actives have a fitted effect of over 80% in size; as to activity change, negative = reduced viability: series mostly up to about 57 µM)
# [3] = qHTS for Inhibitors of the Functional Ribonucleoprotein Complex (vRNP) of Lymphocytic Choriomeningitis Arenaviruses (LCMV): Viability assay - alamar blue signal for LCMV Primary Screen (AID 1347085; calls by dose curve; tested in HEK293 reporter line; also: nearly all actives have a fitted effect of over 80% in size; as to activity change, negative = lower viability: series mostly up to about 57 µM)
# [4] = biological target: Nucleoprotein (Lymphocytic choriomeningitis virus (strain Armstrong)) (UniProt P09992); assay: qHTS for Inhibitors of the Functional Ribonucleoprotein Complex (vRNP) of Lymphocytic Choriomeningitis Arenaviruses (LCMV): LCMV Primary Screen - GLuc reporter signal (AID 1347086); also: nearly all actives have a fitted effect of over 70% in size; as to activity change, negative = inhibition: series mostly up to about 57 µM
# Potency is read from the fitted curve at half-maximal effect.
# Sequence of Nucleoprotein (Lymphocytic choriomeningitis virus (strain Armstrong)) (P09992 whole entry, looked up): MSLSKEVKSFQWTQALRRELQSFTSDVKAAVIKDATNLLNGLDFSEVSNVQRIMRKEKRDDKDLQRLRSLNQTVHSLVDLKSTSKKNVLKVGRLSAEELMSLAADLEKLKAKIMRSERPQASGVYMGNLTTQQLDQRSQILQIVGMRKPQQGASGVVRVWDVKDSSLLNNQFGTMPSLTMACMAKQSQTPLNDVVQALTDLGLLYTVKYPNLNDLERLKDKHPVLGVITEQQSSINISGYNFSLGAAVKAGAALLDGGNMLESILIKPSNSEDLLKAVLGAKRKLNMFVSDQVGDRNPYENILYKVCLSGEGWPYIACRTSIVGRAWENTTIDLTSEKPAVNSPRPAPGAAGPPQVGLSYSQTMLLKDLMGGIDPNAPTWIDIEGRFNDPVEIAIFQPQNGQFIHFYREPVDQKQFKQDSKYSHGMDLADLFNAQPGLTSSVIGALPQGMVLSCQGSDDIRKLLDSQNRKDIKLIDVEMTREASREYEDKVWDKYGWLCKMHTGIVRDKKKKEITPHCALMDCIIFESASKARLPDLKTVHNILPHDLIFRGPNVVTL
SMILES,Potency [1],Potency [2],Potency [3],Potency [4],"activity change, negative = inhibition [1]","activity change, negative = reduced viability [2]","activity change, negative = lower viability [3]","activity change, negative = inhibition [4]"
COc1cc(-c2ccccc2)nc2ccccc12,inactive,inactive,inactive,inactive,–,–,–,–
COc1c2c(nc3ccccc13)OC(C(C)(O)COC(C)=O)C2 (centres undefined),inactive,inactive,inactive,inactive,–,–,–,–
COC1=C(OC)[C@]23CCc4ccc(OC)c(OC)c4[C@]2(CCN3C)CC1=O,inactive,inactive,inactive,inactive,–,–,–,–
NC(=O)c1ncn([C@@H]2O[C@H](CO)[C@@H](O)[C@@H]2O)c1N,inactive,inactive,inactive,inactive,–,–,–,–
O=C1c2ccccc2-n2c1nc1ccccc1c2=O,inactive,inactive,inactive,0.447 µM (active),–,–,–,–
C=C1[C@H](n2cnc3c(=O)[nH]c(N)nc32)C[C@H](O)[C@H]1CO,inactive,inactive,inactive,inactive,–,–,–,–
COc1cc(/C=C/c2ccccc2)cc(OC)c1,inactive,inactive,inactive,inactive,–,–,–,–
C[N+]1(C)[C@@H]2C[C@@H](OC(=O)C(O)(c3cccs3)c3cccs3)C[C@H]1[C@@H]1O[C@@H]12,inactive,inactive,inactive,inactive,–,–,–,–
COc1ccc([C@@H]2CC(=O)c3c(O)cc(O[C@@H]4O[C@H](CO)[C@@H](O)[C@H](O)[C@H]4O[C@@H]4O[C@@H](C)[C@H](O)[C@@H](O)[C@H]4O)cc3O2)cc1,inactive,inactive,inactive,inactive,–,–,–,–
O=C(Nc1ncc(SCCN2CCCC2)s1)[C@]1(c2ccc(S(=O)(=O)C3CC3)cc2)C[C@@H]1C1CCCCC1,inactive,inactive,inactive,inactive,–,–,–,–
CNc1nc(-c2ccc3c(N)n[nH]c3c2)cc(N2C[C@@H](C(=O)NC3CCCCC3)CC[C@@H]2C)n1,inactive,24.3 µM (active),38.5 µM (active),inactive,–,–,–,–
COc1cc(C/C=C\c2ccccc2)c(OC)cc1O,inactive,inactive,inactive,inactive,–,–,–,–
COC(=O)[C@@H]1CC2=CC(=O)CC[C@]2(C)[C@@]23O[C@@H]2C[C@@]2(C)[C@H](CC[C@@]24CCC(=O)O4)[C@@H]13,inactive,inactive,inactive,inactive,–,–,–,–
CC1NC(C(=O)O)Cc2c1[nH]c1ccccc21 (centres undefined),inactive,inactive,inactive,inactive,–,–,–,–
COc1cc2c(cc1O)C(Cc1ccc(O)cc1)NCC2 (centres undefined),inactive,inactive,inactive,inactive,–,–,–,–
C[C@]12C=CC(=O)N[C@@H]1CC[C@H]1[C@H]3CC[C@@H](C(=O)Nc4cc(C(F)(F)F)ccc4C(F)(F)F)[C@@]3(C)CC[C@@H]12,inactive,inactive,inactive,inactive,–,–,–,–
CCCCC[C@H](O)/C=C/[C@H]1OC(O)C[C@H](O)[C@@H]1C/C=C\CC(=O)O (some centres undefined),–,–,–,–,-6.19% [at 0.757 µM],12.3% [at 0.757 µM],-0.195% [at 0.757 µM],5.45% [at 0.757 µM]
COc1ccc2c(c1)OC[C@H]1c3cc4c(cc3O[C@@H]21)OCO4,inactive,inactive,inactive,inactive,–,–,–,–
O=Cc1cc2ccccc2o1,inactive,inactive,inactive,inactive,–,–,–,–
CC1=C2C(=O)OC(c3ccoc3)C2(C)CCC1 (centres undefined),inactive,inactive,inactive,inactive,–,–,–,–
CCCCCCC(CO)CCCC (centres undefined),inactive,inactive,inactive,inactive,–,–,–,–

SMILES,Potency [1],Potency [2],Potency [3],Potency [4],"activity change, negative = inhibition [1]","activity change, negative = reduced viability [2]","activity change, negative = lower viability [3]","activity change, negative = inhibition [4]"
CCCCc1ccc(O)cc1,inactive,inactive,inactive,inactive,–,–,–,–
COc1ccc2c(c1)c(=O)cc(-c1ccccc1)n2C,inactive,inactive,inactive,inactive,–,–,–,–
C[C@@H]1[C@H](C)CC[C@]2(C(=O)O)CC[C@]3(C)C(=CC[C@@H]4[C@@]5(C)C[C@@H](O)[C@H](O)[C@@](C)(CO)[C@H]5CC[C@]43C)[C@@H]12,inactive,inactive,inactive,inactive,–,–,–,–
C=C(C)[C@@H]1CCC2=CC(=O)C[C@@H](C)[C@]2(C)C1,inactive,inactive,inactive,inactive,–,–,–,–
COC(=O)c1c(C)cc(O)c(C)c1O,inactive,inactive,inactive,inactive,–,–,–,–
COc1ccc(C[C@@H]2c3cc(O)c(OC)cc3CCN2C)cc1O,inactive,inactive,inactive,inactive,–,–,–,–
CC1=CCC2C(C1)C2(C)C (centres undefined),inactive,inactive,inactive,inactive,–,–,–,–
CC(C)C(=O)OCCc1ccccc1,inactive,inactive,inactive,inactive,–,–,–,–
COC(=O)C1=CO[C@@H](O[C@@H]2O[C@H](CO)[C@@H](O)[C@H](O)[C@H]2O)C2C1CC(O)O[C@H]2C (some centres undefined),inactive,inactive,inactive,inactive,–,–,–,–
Nc1nc(Cl)nc2c1ncn2[C@@H]1O[C@H](CO)C(O)[C@H]1O (some centres undefined),inactive,inactive,inactive,inactive,–,–,–,–
C[C@]12CCC3C(CC[C@H]4C[C@@H](O)CC[C@]34C)C1C[C@@H](O)C2=O (some centres undefined),inactive,inactive,inactive,inactive,–,–,–,–
Cc1[nH]c(C=C2C(=O)Nc3ccc(S(=O)(=O)Cc4c(Cl)cccc4Cl)cc32)c(C)c1C(=O)N1CCC[C@H]1CN1CCCC1,inactive,inactive,inactive,inactive,–,–,–,–
O=CCCc1ccccc1,inactive,inactive,inactive,inactive,–,–,–,–
CC(=O)Oc1ccc2c(C)cc(=O)oc2c1,inactive,inactive,inactive,inactive,–,–,–,–
Cn1c(=O)c(-c2ccccc2)c(O)c2ccccc21,inactive,inactive,inactive,inactive,–,–,–,–
C[C@@H]1CCN(C(=O)CC#N)C[C@H]1N(C)c1ncnc2[nH]ccc12,inactive,inactive,inactive,inactive,–,–,–,–
C=CCc1c(OC)ccc2ccc(=O)oc12,inactive,inactive,inactive,inactive,–,–,–,–
CC1=CC(=O)/C(=C(/C)O)C(=O)O1,inactive,inactive,inactive,inactive,–,–,–,–
COc1c(C)c2c(c(O)c1CC=C(C)CCC(=O)OCCN1CCOCC1)C(=O)OC2,6.11 µM (active),6.85 µM (active),12.2 µM (active),6.11 µM (active),–,–,–,–
COC(=O)N1c2ccccc2C23[C@@H]4CN5CCC[C@]6(CCC12C(O)(C6)C4=O)[C@H]53,inactive,inactive,inactive,inactive,–,–,–,–
